This note sets out measurements from paper PMC5892938, “SARNAclust: Semi-automatic detection of RNA protein binding motifs from immunoprecipitation data”.

Over roughly 11,000 sequences, “log2 fold change” has its median near 0.00022; the highest 2% begin near 0.34. This is one part of the list.

The target of this assay is GST-SBP-SLBP (stem-loop binding protein) (Homo sapiens, UniProt Q14493 1-270). Put plainly: targeted RNA Bind-n-Seq; RBNS binding buffer: 25 mM Tris pH 7.5, 150 mM KCl, 3 mM MgCl2, 0.1% Tween, 0.5 mg/mL BSA, 1 mM DTT; 27 nM protein, 750 pM RNA pool; temperature not stated; high values mean tight binding. Conditions: protein: recombinant; tags: N-terminal GST and SBP (pGEX6P1-SBP); structured_RNA. The method in brief: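 A designed RNA oligo pool, transcribed with T7, was present at 750 pM and incubated in RBNS binding buffer with 27 nM of GST-SBP-tagged protein that had been expressed in Rosetta(DE3) pLysS E. coli and purified with glutathione. After reverse transcription with a 10-nucleotide barcoded primer and PCR, the bound RNA was sequenced as 200-cycle paired-end reads on a MiSeq. Each sequence's binding signal is the DEseq binary-logarithm fold change in read counts, computed after joining reads with FLASH, aligning with HISAT2 and collapsing by barcode.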
Regarding “GGUCACGUCUCAAUCAACUCAAUCUCAGGAGUUUUCUCCUGCUAUUUCAACAGCUCGCAGUCAAG”, the binding signal is 0.339 ± 0.222 log2 fold change.
The same measure for “GGUCACGUCUCAAUCAACUCAUCCCCAGGAGUUUGCUCCUGCAUUCUCAACAGCUCGCAGUCAAG”: 0.306 ± 0.225 log2 fold change; for “GGUCACGUCUCAAUCAACUCAAUCCCAGGAGUUUGCUCCUGCAUAUUCAACAGCUCGCAGUCAAG”: 0.355 ± 0.208 log2 fold change; for “GGUCACGUCUCAAUCAACUCAUCCUCAGGAGUUUGCUCCUGCAUAUUCAACAGCUCGCAGUCAAG”: 0.313 ± 0.205 log2 fold change.
Next, “GGUCACGUCUCAAUCAACUCAUCCGCAGGAGUUUCCUCCUGGUAUUUCAACAGCUCGCAGUCAAG”: 0.483 ± 0.25 log2 fold change.
Next, “GGUCACGUCUCAAUCAACUCAGUCCCAGGAGUUUUCUCCUGCUAAUUCAACAGCUCGCAGUCAAG”: 0.335 ± 0.235 log2 fold change; “GGUCACGUCUCAAUCAACUCUUUCUCAGGAGUUUCCUCCUGCAUUUUCAACAGCUCGCAGUCAAG”: 0.312 ± 0.164 log2 fold change.
Regarding “GGUCACGUCUCAAUCAACUCAAUCCCAGGAGUUUCCUCCUGUUUUUUCAACAGCUCGCAGUCAAG”, the binding signal is 0.312 ± 0.215 log2 fold change.
Next, “GGUCACGUCUCAAUCAACUCAGUCCCAGGAGUUUCCUCCUGUAAAUUCAACAGCUCGCAGUCAAG”: 0.371 ± 0.28 log2 fold change; “GGUCACGUCUCAAUCAACUCAUCCUCAGGAGUUUCCUCCUGCAAACUCAACAGCUCGCAGUCAAG”: 0.314 ± 0.204 log2 fold change.
The same measure for “GGUCACGUCUCAAUCAACUCAGUCUCAGGAGUUUCCUCCUGCUAUUUCAACAGCUCGCAGUCAAG”: 0.343 ± 0.24 log2 fold change; for “GGUCACGUCUCAAUCAACUCAUCUCCAGGAGUUUCCUCCUGCUUUUUCAACAGCUCGCAGUCAAG”: 0.328 ± 0.198 log2 fold change.
As for “GGUCACGUCUCAAUCAACUCUUAAGAGGGGGGGAAAACCCCUUUACCCUCAACGUCAACAGCUCGCAGUCAAG”, the binding signal amounted to 0.385 ± 0.451 log2 fold change.
Regarding “GGUCACGUCUCAAUCAACUCUUAAGAGGGGGGGAAAACCCCUUUACCCUCAAAAUCAACAGCUCGCAGUCAAG”, the binding signal amounted to 0.666 ± 0.398 log2 fold change.
For “GGUCACGUCUCAAUCAACUCUUAAGAGGGGGGGAAAACCCCUUUACCCUCGCCAUCAACAGCUCGCAGUCAAG”, the binding signal turned out to be 0.455 ± 0.394 log2 fold change.
The same measure for “GGUCACGUCUCAAUCAACUCAUCGCCCAGGGAAAGCCCUGGUUAAUUCAACAGCUCGCAGUCAAG”: 0.329 ± 0.337 log2 fold change.
Next, “GGUCACGUCUCAAUCAACUCUUCUCCCAGGGAAAGCCCUGGUAAACUCAACAGCUCGCAGUCAAG”: 0.33 ± 0.26 log2 fold change; “GGUCACGUCUCAAUCAACUCAACUCCCAGGGAAACCCCUGGUAAAUUCAACAGCUCGCAGUCAAG”: 0.307 ± 0.342 log2 fold change.
Next, “GGUCACGUCUCAAUCAACUCUUCUCCCAGGGAAAUCCCUGGUAAACUCAACAGCUCGCAGUCAAG”: 0.359 ± 0.267 log2 fold change; “GGUCACGUCUCAAUCAACUCUUCUUCCAGGGAAAUCCCUGGUAAUUUCAACAGCUCGCAGUCAAG”: 0.413 ± 0.238 log2 fold change.
Turning to “GGUCACGUCUCAAUCAACUCUUCUCCCAGGGAAAUCCCUGGUAUACUCAACAGCUCGCAGUCAAG”, the binding signal stood at 0.329 ± 0.25 log2 fold change.
The same measure for “GGUCACGUCUCAAUCAACUCUUCUUCCAGGGAAAUCCCUGGCAAACUCAACAGCUCGCAGUCAAG”: 0.309 ± 0.268 log2 fold change; for “GGUCACGUCUCAAUCAACUCAAUCCCCAGGGAAAUCCCUGGUAAAUUCAACAGCUCGCAGUCAAG”: 0.453 ± 0.315 log2 fold change; for “GGUCACGUCUCAAUCAACUCAUCCCCCAGGGAAAUCCCUGGUUAAUUCAACAGCUCGCAGUCAAG”: 0.368 ± 0.293 log2 fold change.
With “GGUCACGUCUCAAUCAACUCAAUCUCCAGGGAAAUCCCUGGUUAAUUCAACAGCUCGCAGUCAAG”, the binding signal worked out at 0.348 ± 0.266 log2 fold change.
The same measure for “GGUCACGUCUCAAUCAACUCAAUCUCCAGGGAAAUCCCUGGCUAAUUCAACAGCUCGCAGUCAAG”: 0.315 ± 0.249 log2 fold change.
As to “GGUCACGUCUCAAUCAACUCAUUAGAGGGGGGGAAAACCCCUUUACCCUCAUCAUCAACAGCUCGCAGUCAAG”, the binding signal came out at 0.333 ± 0.443 log2 fold change.
Next, “GGUCACGUCUCAAUCAACUCCUCAGAGGGGGGGAAAACCCCUUUACCCUCAUUAUCAACAGCUCGCAGUCAAG”: 0.4 ± 0.421 log2 fold change; “GGUCACGUCUCAAUCAACUCCUCAGAGGGGGGGAAAACCCCUUUACCCUCCUUAUCAACAGCUCGCAGUCAAG”: 0.431 ± 0.416 log2 fold change.
For the sequence “GGUCACGUCUCAAUCAACUCUAAAGAGGGGGGGAAAACCCCUUUACCCUCCUACUCAACAGCUCGCAGUCAAG”, the binding signal was found to be 0.315 ± 0.441 log2 fold change.
Next, “GGUCACGUCUCAAUCAACUCUAAAGAGGGGGGGAAAACCCCUUUACCCUCAUCAUCAACAGCUCGCAGUCAAG”: 0.394 ± 0.392 log2 fold change; “GGUCACGUCUCAAUCAACUCUAUAGAGGGGGGGAAAACCCCUUUACCCUCAUCAUCAACAGCUCGCAGUCAAG”: 0.306 ± 0.416 log2 fold change; “GGUCACGUCUCAAUCAACUCUCAAGAGGGGGGGAAAACCCCUUUACCCUCAUUAUCAACAGCUCGCAGUCAAG”: 0.622 ± 0.45 log2 fold change.
The same measure for “GGUCACGUCUCAAUCAACUCACUAGAGGGGGGGAAAACCCCUUUACCCUCAUUAUCAACAGCUCGCAGUCAAG”: 0.408 ± 0.406 log2 fold change; for “GGUCACGUCUCAAUCAACUCACUAGAGGGGGGGAAAACCCCUUUACCCUCAUCGUCAACAGCUCGCAGUCAAG”: 0.311 ± 0.421 log2 fold change; for “GGUCACGUCUCAAUCAACUCCUCAGAGGGGGGGAAAACCCCUUUACCCUCCCAUUCAACAGCUCGCAGUCAAG”: 0.356 ± 0.426 log2 fold change.
The same measure for “GGUCACGUCUCAAUCAACUCUCUAGAGGGGGGGAAAACCCCUUUACCCUCCCAUUCAACAGCUCGCAGUCAAG”: 0.325 ± 0.44 log2 fold change; for “GGUCACGUCUCAAUCAACUCCACGGAGGGGGGGAAAACCCCUUUACCCUCAAAUUCAACAGCUCGCAGUCAAG”: 0.543 ± 0.46 log2 fold change.
Regarding “GGUCACGUCUCAAUCAACUCCCCAGAGGGGGGGAAAACCCCUUUACCCUCAAAUUCAACAGCUCGCAGUCAAG”, the binding signal was determined as 0.402 ± 0.428 log2 fold change.
